This excerpt belongs to a sample that is enriched for hits.
LmPK inhibitor: blocks Leishmania mexicana pyruvate kinase activity | Q27686 | purified LmPK, Kinase-Glo ATP luminescence, 1 h | Potency, µM (doses to about 57.5 µM), for the others: top-dose activity change, negative = inhibition, hits mostly inhibitors | 0.37% of 290,000 active | AID 1721; note: potency is the fitted concentration of half-maximal effect; % is set by controls: 0 for no effect and ±100 for the full control effect
Target sequence (Q27686 whole entry, looked up): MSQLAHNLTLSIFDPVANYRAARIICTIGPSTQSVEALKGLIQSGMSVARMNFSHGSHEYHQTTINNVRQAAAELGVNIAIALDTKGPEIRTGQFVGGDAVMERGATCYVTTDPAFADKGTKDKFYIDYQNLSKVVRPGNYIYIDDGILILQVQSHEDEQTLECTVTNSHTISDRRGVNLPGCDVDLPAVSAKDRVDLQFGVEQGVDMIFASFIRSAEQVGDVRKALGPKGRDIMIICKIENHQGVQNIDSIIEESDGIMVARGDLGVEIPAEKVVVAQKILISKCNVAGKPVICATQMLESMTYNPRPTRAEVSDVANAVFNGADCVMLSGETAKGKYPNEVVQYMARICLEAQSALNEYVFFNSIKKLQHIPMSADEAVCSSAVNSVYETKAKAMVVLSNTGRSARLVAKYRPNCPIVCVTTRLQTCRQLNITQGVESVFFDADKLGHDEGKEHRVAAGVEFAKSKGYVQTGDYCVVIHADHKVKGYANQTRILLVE
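ATP generated from ADP (0.1 mM) and PEP (0.5 mM) by 0.1 nM LmPK over 1 h at room temperature (pH 7.2 imidazole buffer) was detected by coupled luciferase luminescence. Values were normalized to uninhibited and no-enzyme wells.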
Tb PYK inh: blocks Trypanosoma brucei pyruvate kinase; TbPYK enzyme, Kinase-Glo Plus ATP luminescence, 45 min; Potency, µM (doses to about 76.8 µM), inactives show at the top dose activity, negative = inhibition, actives largely listed as inhibitors; Q57TT1; AID 624173; 0.12% of 410,000 active; note: potency is the fitted concentration of half-maximal effect; % is set by controls: 0 for no effect and ±100 for the full control effect; nearly all actives have a fitted effect of over 50% in size
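ADP (130 uM final) triggers the TbPYK reaction after compound addition; incubation is 45 min at room temperature. Kinase-Glo Plus is then added and luminescence imaged. Normalized data are fitted to concentration-effect curves.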
RE007 growth inh: less growth of the S. pombe RE007 Vpr strain. S. pombe RE007 Vpr strain, BacTiter-Glo ATP luminescence, 24 h. Potency, µM (series often up to 92.2 µM), inactives show top-dose activity change, negative = less growth, actives largely listed as inhibitors. 0.21% of 360,000 active. AID 651644; active = well fitted falling curve with a large enough effect; inconclusive = small, poorly fitted or top-dose-only effect; inactive = no such curve, though single readings can be large or run the other way; note: potency is the fitted concentration of half-maximal effect; % is set by controls: 0 for no effect and ±100 for the full control effect; nearly all actives have a fitted effect of over 50% in size
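Fission yeast RE007 carrying one integrated HIV-1 vpr copy, seeded at OD 0.01 in PMG+AL medium with 23 nL pinned compound. Grown 24 h at 30 degrees; viability read by BacTiter-Glo luminescence after 5 min.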
Giardia FBPA inh: inhibitors of Giardia lamblia fructose-1,6-bisphosphate aldolase. 0.71% of 290,000 active. purified Giardia FBPA. Potency, µM (titrated, usually from 59.6 µM), inactives show top-dose activity, negative = inhibition, most hits filed as inhibitors. A8B2U2; note: potency is the fitted concentration of half-maximal effect; % is set by controls: 0 for no effect and ±100 for the full control effect; nearly all actives have a fitted effect of over 55% in size
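40 nM FBPA preincubated 10 min at RT with compound (up to 57.5 uM final), then substrate plus GAPDH/TPI/NAD/arsenate coupling and diaphorase/resazurin added. Fluorescence read after 20 min at RT, 525/598 nm.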
Shiga inhibitor: blocks Shiga toxin action in Vero cells; Vero cells, Shiga toxin protein synthesis inhibition reporter; inhibition, % at 38.7 µM; 9.2% of 290,000 active; AID 2315; in the data active = inhibition mostly above about 28%, no sharp cut-off; inactive = mostly below about 43%; note: 0% is about no effect
CHX counter: affects cycloheximide protein synthesis inhibition readout, counter-screen | max response, % | cell reporter, cycloheximide protein synthesis inhibition counterscreen | 12% of 300,000 active; in the data active = max response mostly above about 13%, no sharp cut-off; inactive = mostly below about 14%; note: read at 38.3 µM for the half of the compounds with a filed dose; 0% is about no effect
An asterisk follows results filed as active; ? = inconclusive; · = not tested or not shown; [ ] = another dose, or the depositor's remark. Unless noted, calls come from the whole dose curve; as a rule, active = well fitted curve in the direction sought with a large enough effect; inconclusive = small, poorly fitted or top-dose-only effect, or another doubt; inactive = no such curve, though single readings can be large; an effect the other way counts as inactive or inconclusive.

SMILES	LmPK inhibitor	Tb PYK inh	RE007 growth inh	Giardia FBPA inh	Shiga inhibitor	CHX counter
CCCCCCCCCCCCCCCCCC(=O)[O][Al]	·	0%	·	·	·	·
COc1ccc([N+](=O)[O-])cc1NC(=O)C(C)OC(=O)/C=C/c1ccco1 (configuration not stated)	1%	-13%	·	0%	36*	17*
O=C(O)Cn1nncc1-c1ccc(C(F)(F)F)cc1	·	-2%	-11%[18.4 µM]	·	·	·
O=C(c1ccccc1Cl)N1CCCCC1CCN1CCCCC1 (configuration not stated)	·	2%	·	·	·	·
CC(=O)C(Sc1nccc(-c2cccs2)n1)C(C)=O	-4%	-1%	?	18µM*	17	8
CC(C)N(Cc1ccccc1)c1ncnc2c1nnn2C	·	2%	·	·	·	·
CC(C)c1ccc(NC(=O)C2(C)Cc3c(-c4ccccc4)ccnc3O2)cc1 (configuration not stated)	·	-3%	14%	·	·	·
CC(C)N(CCO)C(=O)CCc1nnc(CCCc2ccccc2)o1	-1%	-3%	-12%	0%	63*	39*
Cc1cccc(C(=O)Nc2nnc(S(=O)(=O)N3CCOCC3)s2)c1	0%	-7%	-2%	?	23	9
O=C(Oc1ccc2c(c1)OCC2=O)c1ccc(Cl)cc1	1%	5%	-13%	3%	50*	22
On1c(-c2ccccc2)nc2ccccc21	-15%	0%	4%	0%	40	13
CC(=O)Nc1ccccc1C(=O)C(=O)Nc1ccc(C)c(C)c1	-2%	0%	-8%	1%	40*	40*
CCc1nnc(SCc2nc(-c3ccccc3)oc2C)c2cc3sccc3n12	·	5%	·	·	·	·
CC(C)n1cc(NC(=O)COc2ccccc2Cl)cn1	1%	5%	0%	9%	47	10
O=C(N/N=C/C1CC2C=CC1C2)c1ccccc1O (configuration not stated)	0%	1%	-10%	?	68*	40*
O=C(Nc1cc2c(cc1C(=O)c1ccccc1Br)OCCO2)c1ccccc1	·	-7%	·	·	·	·
CCOC(=O)c1ccccc1NC(=O)COC(=O)Cc1ccccc1F	·	-7%	-13%	·	·	·
CCOc1cccc(C(=O)Nc2ccc3c(c2)OCCO3)c1	2%	-17%	-11%	-2%	37	36*
Cc1ccccc1-n1c(-c2ccncc2)n[nH]c1=S	32µM*	?	-5%	?	-6	-3
CC(NC(=O)c1ccc2c(c1)sc1nc(-c3ccccc3)cn12)C12CC3CC(CC(C3)C1)C2 (configuration not stated)	·	-4%	·	·	·	·
Cc1ncc(CC(=O)n2cc(C(=O)c3cc(F)ccc3O)cn2)s1	-3%	4%	-8%	-3%	45*	34*
CC1Cc2nc(SCC(=O)Nc3ccc4c(c3)OCO4)n(Cc3ccccc3)c(=O)c2S1 (configuration not stated)	6%	5%	-2%	-3%	83*	56*
COc1ccccc1C(=O)Nc1cccc(-c2cn3ccsc3n2)c1	0%	·	·	0%	42*	27*
COC(=O)c1c(-c2c(Cl)cccc2Cl)noc1NC(=O)NN1CCCCC1	9%	0%	13%	-9%	-8	-2
COc1ccc(NCC(=O)N/N=C2\CCc3ccccc32)cc1	2%	5%	-18%	-25%	66*	29*
SMILES	LmPK inhibitor	Tb PYK inh	RE007 growth inh	Giardia FBPA inh	Shiga inhibitor	CHX counter
CCCS(=O)(=O)NC(=O)C1(C)CCCN(C(=O)c2ccccc2F)C1 (configuration not stated)	·	-3%	5%	·	·	·
Cc1ncoc1C(=O)Nc1ccc2c(c1)OCCO2	16µM*	-29%	-12%	-1%	77*	47*
COc1cccc(NC(=O)C2CCN(c3cnccn3)CC2)c1	-7%	5%	-4%	6%	-5	20
Cc1cc(=O)oc(C)c1C(=O)NCc1c(F)cc(F)cc1F	-7%	11%	-1%	-23%	45	28*
Cc1cccc(NC(=O)CCCc2ccccc2)c1	0%	7%	-12%	-4%	73*	57*
Nc1ccc2nc(-c3ccc(Cl)cc3)[nH]c2c1	-2%	0%	-28%	-22%	97*	62*
O=C(c1ccc(Cl)cc1)N1N=CCC1(O)c1ccc(Cl)cc1 (configuration not stated)	1%	4%	-2%	9%	38	22*
Cc1ccc2c(c1)c1nnc(SCC(=O)N3CCCc4ccccc43)nc1n2CC(=O)O	4.5µM*	2%	6%	-4%	76*	32*
C#CCn1c(=NC(=O)c2ccco2)sc2cccc(Cl)c21	9%	0%	-1%	-5%	24	13*
NS(=O)(=O)c1ccc(NC(=O)/C=C/c2ccccc2[N+](=O)[O-])cc1	0%	4%	3%	-2%	22	-3
O=C1NC[C@@H](CCCCN2CCN(CCc3ccc(O)cc3)C(=O)C2=O)N(Cc2ccccc2)C1=O	·	-1%	2%	·	·	·
COc1cc(/C=C(/C(=O)c2cccs2)c2nc3ccccc3[nH]2)cc(OC)c1O	-12%	0%	-2%	?	91*	24*
Cc1cccc(NC(=O)Nc2ccccc2[N+](=O)[O-])n1	0%	0%	-4%	1%	14	24*
O=C(/C=C/Nc1ccc(F)cc1Br)c1ccccc1	?	?	3%	3%	40*	39*
CCOc1ccc(C(=O)NCC(c2cccs2)N(C)C)cc1 (configuration not stated)	3%	1%	10%	-4%	28*	35*
C=C(C)CNC(=S)N/N=C\c1ccc2c(c1)OCO2	-4%	4%	-18%	0%	-6	-3
COc1cccc(OCc2nc(-c3ccc(Br)o3)no2)c1	3%	3%	22%	-2%	48	28*
O=C(Cc1ccccc1)Nc1ccc(NC(=O)c2ccccc2)c(Cl)c1	0%	-6%	22%	24%	2	2
COc1cccc(C(=O)Nc2ccc(C3CC3(Cl)Cl)cc2)c1 (configuration not stated)	?	-21%	1%	-17%	85*	28*
CCc1cccc(C)c1NC(=O)C(C)Sc1nc2c(c(=O)[nH]1)CCCC2 (configuration not stated)	·	2%	·	·	·	·
CCOC(=O)c1cc(NC(=O)N2CCCc3ccccc32)c(C)nc1C	1%	-3%	2%	-8%	43	20*
C/C(=N/NS(=O)(=O)c1ccc(C)cc1)c1c(O)c2ccccc2oc1=O	-2%	1%	2%	12%	-1	0
O=C(Oc1ccc(F)cc1)c1nc(SCc2ccccc2F)ncc1Cl	·	-5%	·	·	·	·
Cc1ccc(Cn2nnc3c(=O)[nH]c(C(=O)NCc4ccco4)nc32)cc1	-1%	12%	-3%	-6%	111*	25*

Screens: PubChem BioAssay, National Center for Advancing Translational Sciences (NCATS)
